High-throughput results as filed in PubChem.
DAX1 inh-1 = NR0B1 (DAX1) inhibition | P51843 | 340,000 compounds, 0.99% hits | HEK293 Gal4-DAX1 luciferase reporter, luminescence | inhibition, % at 6.75 µM | AID 504766;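 active means inhibition above the mean over all tested compounds plus 3 SD, cut at about 4.2% in these data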;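 further: 0% = DAX1-transfected cells with DMSO and 100% = empty-vector control cells with DMSO; inhibition shows as a rise in luminescence from relieved DAX1 repression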
ssDAF-12 act = S. stercoralis DAF-12 activation, primary screen | HEK293 ssDAF-12/GRIP1 lit1-tk-luc reporter, luminescence; % of 3 µM dafachronic acid response | activation, % at 6.8 µM | 370,000 compounds, 1% hits;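 active means activation above the mean over all tested compounds plus 3 SD, cut at about 0.9% in these data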;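 further: 0% = DMSO-only wells and 100% = 3 µM delta7-dafachronic acid wells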
hcDAF12 agonist = activates DAF-12 receptor from parasite H. contortus; HEK293 hcDAF-12 lit1-tk-luc reporter, luminescence; 0% DMSO, 100% Δ7-dafachronic acid; activation, % at 6.8 µM; 370,000 compounds, 1.4% hits; AID 652067;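 active means activation above the mean of all tested compounds plus 3 SD, cut at about 5.5% in these data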;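 further: 100% = response to 3 µM Δ7-dafachronic acid high control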
hgDAF12 agonist = agonists of H. glycines DAF-12 nuclear receptor; AID 687014; 370,000 compounds, 1.8% hits; activation, % at 6.8 µM; HEK293 GAL4-hgDAF12 UAS-luciferase reporter, agonist luminescence; normalized to butyrate control;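 active means activation above a cutoff set at the mean of all screened compounds plus 3 SD, cut at about 10% in these data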;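 further: 0% = DMSO wells and 100% = sodium butyrate wells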
DAX1 inh-2 = inhibitors of DAX1 repression of SF-1 activated StAR promoter. HEK293T StAR-luciferase reporter, SF-1/DAX-1 repression relief. inhibition, % at 6.8 µM. 370,000 compounds, 1.1% hits;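 active means inhibition above the mean over all tested compounds plus 3 SD, cut at about 3.6% in these data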;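 further: 0% = DAX-1 cells with DMSO and 100% = cells lacking DAX-1 with DMSO; higher inhibition means more luminescence from relief of DAX-1 repression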
DAX1 conf = confirmation of human DAX1 (NR0B1) inhibitors; 2,400 compounds, 87% hits; HEK293T StAR-promoter luciferase reporter, SF-1/DAX-1 repression; inhibition, % at 6.8 µM; AID 652134; shares compounds with DAX1 inh-2;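 active means inhibition above the average of every tested compound plus 3 SD, cut at about 3.8% in these data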;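 further: 0% = DAX-1 cells with DMSO and 100% = no DAX-1 control cells with DMSO; active compounds raise luminescence by relieving repression of the StAR reporter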
Target sequence (P51843 whole entry, looked up): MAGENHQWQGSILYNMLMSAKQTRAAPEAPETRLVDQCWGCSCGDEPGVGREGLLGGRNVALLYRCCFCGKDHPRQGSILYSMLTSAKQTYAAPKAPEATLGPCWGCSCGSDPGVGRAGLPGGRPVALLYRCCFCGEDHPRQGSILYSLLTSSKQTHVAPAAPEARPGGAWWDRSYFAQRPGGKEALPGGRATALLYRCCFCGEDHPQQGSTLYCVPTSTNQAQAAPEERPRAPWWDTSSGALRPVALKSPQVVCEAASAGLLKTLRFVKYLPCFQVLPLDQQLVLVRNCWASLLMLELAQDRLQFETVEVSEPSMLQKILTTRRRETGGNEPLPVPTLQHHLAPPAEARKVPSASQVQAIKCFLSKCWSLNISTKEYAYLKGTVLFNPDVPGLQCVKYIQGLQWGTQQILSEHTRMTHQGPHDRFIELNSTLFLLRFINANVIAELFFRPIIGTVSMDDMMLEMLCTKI
SF1 mutant ctr = nonselective inhibitor or artifact in SF-1 mutant DAX1 counter-screen; shares compounds with DAX1 inh-2; HEK293 StAR-luciferase, SF-1 AF2 mutant, luminescence; inhibition, % at 6.8 µM; 2,400 compounds, 78% hits;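 active means inhibition above the mean of all tested compounds plus 3 SD, cut at about 3% in these data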;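 further: 0% = DAX-1 transfected cells with DMSO and 100% = cells without DAX-1 with DMSO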
The depositor's hits bear a star; . = no result shown. A selection: hits, their analogues and other compounds. The true share with any hit is near 4.1%.

SMILES | DAX1 inh-1 | ssDAF-12 act | hcDAF12 agonist | hgDAF12 agonist | DAX1 inh-2 | DAX1 conf | SF1 mutant ctr
CC(C)C1Cc2c(sc(NC(=S)NC(=O)c3ccccc3)c2C#N)CO1 (stereo unspecified) | 1 | -1 | 0 | 3 | 0 | . | .
CCN(CC)C(=O)CSc1nnc(-c2ccc(C(C)(C)C)cc2)n1-c1ccc(Cl)cc1 | . | -2 | -2 | 2 | -1 | . | .
COc1ccc(CCNC(=O)Cc2ccc(NC3=NC4CS(=O)(=O)CC4S3)cc2)c(OC)c1 (stereo unspecified) | 1 | -2 | 3 | 1 | 1 | . | .
N/C(=N\N=C\c1ccc2c(c1)OCO2)c1nonc1N | -2 | 0 | 5.9* | 8 | 6.2* | 18* | 9.6*
COC(=O)C1=CN(c2ccc(C(C)(C)C)cc2)C(N)=C(C#N)C1c1cccc2ccccc12 (stereo unspecified) | . | -1 | 1 | -6 | 5.2* | -1 | -1
CC(=O)c1c(C)[nH]c(C(=O)NCCc2ccc(Cl)cc2)c1C | 0 | -2 | -1 | 3 | -1 | . | .
C=C1CCCC2OC(CC3=CC4/C(C)=C/CC(C)CC(/C=C(\C)C(O)C5CC(O)C(O)C(CCC(O)/C=C/C(C)=C/CCC6=NCCC(C3)C64C)O5)OC(=O)CC3OC(C(O)C1)C(O)C3O)CC(O)C2O (stereo unspecified) | . | 0 | 5.8* | 0 | 7.9* | 11* | -3
O=[N+]([O-])c1ccc(Cl)c(S(=O)(=O)Nc2cccc(-c3ccc(N4CCOCC4)nn3)c2)c1 | -1 | -1 | 2 | 6 | 5.5* | 9.5* | 4.5*
Cc1ccc(NC(=O)C(C)NC(=O)OCc2ccccc2)cc1C (stereo unspecified) | -2 | -2 | -2 | 0 | 0 | . | .
N#Cc1ccc(C(=O)NCC2CCN(C(=O)C(=O)c3cccs3)CC2)cc1 | . | -1 | -1 | -1 | -2 | . | .
COc1ccc(-n2c(SCC(=O)N3CCCC3)nnc2-c2ccncc2)cc1 | . | -1 | 0 | -4 | 0 | . | .
Cc1cccc(C)c1-n1nnnc1C(c1ccccc1OC(F)(F)F)N1CCN(C/C=C/c2ccccc2)CC1 (stereo unspecified) | . | -1 | -1 | 6 | 4.7* | -3 | -1
O=C1c2ccccc2NC(c2ccc(O)cc2)N1/N=C/c1ccc(O)cc1 (stereo unspecified) | 2 | -1 | -2 | 8 | 1 | . | .
C/C(=N\NC(=O)c1nn(C)c(C)c1Br)c1ccc(NC(=O)C2CCCC2)cc1 | 2 | 0 | 4 | 12* | 8.9* | 2 | -1
Cc1cc(NC(=O)CSc2nnc(-c3cccc(F)c3)n2N)no1 | 0 | -1 | -1 | -2 | 5.2* | 2 | 2
CC(=O)N(C)c1ccc(N=Nc2ccc3ncccc3c2)cc1 | 1 | 1 | 5.7* | 12* | 5.5* | 10* | 3.7*
O=C(NCCc1ccccc1F)c1cc2ccccn2n1 | . | 1 | 4 | 13* | 5.0* | 16* | 5.2*
CN(CCO)c1c2c(nc3cc(-c4cccc(F)c4)nn13)CCCC2 | 1 | 1 | 3 | 9 | 6.4* | 10* | 4.0*
CN(C(=O)c1cc2c(=O)n3ccccc3nc2n1C)C1CCCCC1 | 0 | 0 | 2 | 9 | 10* | 12* | 6.3*
CCOC(=O)NC1CCc2cc(OC)c(OC)c(OC)c2-c2ccc(SC)c(=O)cc21 (stereo unspecified) | 0 | -1 | -1 | -6 | 5.0* | 13* | -7
C=CCn1c(COc2ccccc2)nnc1SCC(=O)Nc1ccc(Oc2ccccc2)cc1 | . | -1 | -3 | 3 | 0 | . | .
Cc1ccc(-c2nc3ccc(Br)cn3c2Cc2ccsc2)cc1 | . | 1.1* | 5 | 21* | 4.7* | 8.6* | 5.8*
Cc1cc(OCC(=O)Nc2ccccc2C)no1 | 0 | -2 | 0 | 2 | 1 | . | .
CCN(CC)CCn1c2c(c(SCC(=O)Nc3cccc4ccccc34)nc1=O)CCC2 | -1 | 0 | -2 | -1 | 1 | . | .
Nc1cccc2cc(-c3ccccc3)oc12 | 2 | 0 | 2 | 7 | 5.3* | 6.5* | 5.6*
